{"source": "PubChem BioAssay AID593", "about": "(National Center for Advancing Translational Sciences (NCATS), 2007)", "note": "The whole screen tested about 59,000 compounds, of which about 540 (0.92%) were called active. Inconclusive results (about 33%) are left out. The sample holds actives, similar compounds and a random draw of the others, so the mix is not that of the screen. No stated cut-off is given here; in the data, active means max fluorescein-equivalent concentration above about 10 nM; inconclusive means between about 1.1 nM and that limit; inactive means weaker than that."}
{"test": "qHTS Assay for Spectroscopic Profiling in Fluorescein Spectral Region", "details": "Compound autofluorescence, 480/540 nm; max fluorescein-equivalent concentration: hits give high values; outcome: fluorescein-equivalent", "source_text": "NIH Molecular Libraries Screening Centers Network [MLSCN]\nNIH Chemical Genomics Center [NCGC]\nOccasionally, the artifactual effect may originate from the compound's own spectral or other biophysical properties which generally tend to track its assay concentration. Pre-screening/profiling the library with respect to the compounds' spectral properties should help one exclude false positives early on. While the most informative fluorescent profiling data set is obtained by performing a full excitation and emission scan of each well by using a monochromator-based plate reader, such an approach is practical only on a very limited scale as scanning each well requires long time. An alternative approach, applied here, is to perform plate reader scans using selected excitation and emission wavelength pairs to generate a multidimensional relational database that correlates compound concentration and the respective relative fluorescence intensity at a given wavelength set. A standard curve of fluorescein present on each plate as six-point concentration series, was used to compute a normalized fluorescence response, termed dye-equivalent concentration, for each compound at each concentration.\nNCGC Assay Protocol Summary:\n100 mM Tris buffer, pH 8.0\nThe wells in columns 1 through 4 of a Kalypsys polypropylene 1536-well compound plate were filled with standard solutions of fluorophore corresponding to the spectral region of interest. Solutions of Fluorescein were placed in the following wells: Q1, R1: 3 mM, Q2, R2: 300 uM, Q3, R3: 30 uM, Q4, R4: zero (DMSO), S1, T1: 3 uM, S2, T2: 900 nM, S3, T3: 300 nM, S4, T4: zero (DMSO).\nSix uL of buffer were dispensed to 1536-well Greiner black plates. Compounds and dye standards (23 nL) were transferred via Kalypsys PinTool. The plates were incubated for 15 min at room temperature, and then read on ViewLux (Perkin-Elmer) High-throughput CCD imager using 480 nm and 540 nm excitation and emission filter set.\nKeywords: NIH Roadmap, MLSCN, MLI, MLSMR, qHTS, NCGC, Fluorescein, Fluorescent Profiling."}
{"smiles": "CC(=O)/C(=N\\N=C(N)N)c1ccccc1", "max fluorescein-equivalent concentration": "inactive"}
{"smiles": "COc1cccc(-c2cc(NCCc3c[nH]c4ccc(OC)cc34)ncn2)c1", "max fluorescein-equivalent concentration": "inactive"}
{"smiles": "CCOc1ccc2cc(C#N)c(SCC(=O)OC)nc2c1", "max fluorescein-equivalent concentration": "inactive"}
{"smiles": "CC(C)NC(=O)N1CC[C@@]2(CCCN(C(=O)c3cccc(F)c3)C2)C1", "max fluorescein-equivalent concentration": "780 nM (active)"}
{"smiles": "O=C(N1CCOCC1)N1CCOCC1", "max fluorescein-equivalent concentration": "inactive"}
{"smiles": "CC(Sc1nc2ccccc2c(=O)n1Cc1ccco1)C(=O)c1ccccc1", "note": "(stereo not given)", "max fluorescein-equivalent concentration": "inactive"}
{"smiles": "COc1cccc(Cn2c(=O)c(C)nc3cnc(Oc4ccccc4)nc32)c1", "max fluorescein-equivalent concentration": "inactive"}
{"smiles": "CCN(CC)S(=O)(=O)c1cccc(C(=O)Nc2cc(C)nn2-c2nc(C)cc(C)n2)c1", "max fluorescein-equivalent concentration": "inactive"}
{"smiles": "C/C=C1\\C(=O)C[C@@H]2[C@@H]3CCC4=CC(=O)CC[C@@]4(C)[C@H]3CC[C@@]12C", "max fluorescein-equivalent concentration": "inactive"}
{"smiles": "CCOc1ccc(NS(=O)(=O)c2ccc(OCC(=O)NCCCOC)cc2)cc1", "max fluorescein-equivalent concentration": "inactive"}
{"smiles": "CCOc1ccccc1Nc1nnc(SCC(=O)Nc2cc(C)on2)s1", "max fluorescein-equivalent concentration": "inactive"}
{"smiles": "Cc1ccc(C(=O)CSc2nc3ccccc3c(=O)n2N)o1", "max fluorescein-equivalent concentration": "inactive"}
{"smiles": "c1ccc2sc(SCCSc3nc4ccccc4s3)nc2c1", "max fluorescein-equivalent concentration": "inactive"}
{"smiles": "COc1ccc(-c2cc(C(F)(F)F)nc(SCCC(=O)NCc3ccco3)n2)cc1", "max fluorescein-equivalent concentration": "inactive"}
{"smiles": "Cc1ccc(SCCN2C(=O)NC(C)(C)C2=O)cc1", "max fluorescein-equivalent concentration": "inactive"}
{"smiles": "O=c1cc(-c2ccc(O)c(O)c2)oc2cccc(O)c12", "max fluorescein-equivalent concentration": "inactive"}
{"smiles": "COc1ccc2[nH]c3cc4c(=O)c5cc(OC)ccc5[nH]c4cc3c(=O)c2c1", "max fluorescein-equivalent concentration": "inactive"}
{"smiles": "COCCn1c(=O)c(CCc2ccccc2)nc2cnc(N3CCNCC3)nc21", "max fluorescein-equivalent concentration": "inactive"}
{"smiles": "O=c1[nH]c(-c2ccccc2)c(-c2ccccc2)[nH]1", "max fluorescein-equivalent concentration": "inactive"}
{"smiles": "C=C(C)Cn1c(SCC(=O)NCc2ccco2)nc2sc3c(c2c1=O)CCC3", "max fluorescein-equivalent concentration": "inactive"}
{"smiles": "CCOCCCNS(=O)(=O)Cc1ccccc1", "max fluorescein-equivalent concentration": "inactive"}
{"smiles": "COc1ccc2oc(=O)c(C(=O)O)cc2c1", "max fluorescein-equivalent concentration": "19 nM (active)"}
{"smiles": "CN1CCN(CC(=O)C23CC4CC(CC(C4)C2)C3)CC1", "max fluorescein-equivalent concentration": "inactive"}
{"smiles": "CCOCCOC(=O)C1=C(C)N(C)C(=O)NC1c1ccccc1F", "note": "(stereo not given)", "max fluorescein-equivalent concentration": "inactive"}
{"smiles": "O=c1[nH]c(=O)c2nc3ccccc3nc2[nH]1", "max fluorescein-equivalent concentration": "62 nM (active)"}
{"smiles": "COc1ncnc2c1N=C1CC(C)(C)CC(N)=C1S2", "max fluorescein-equivalent concentration": "47 nM (active)"}
{"smiles": "C=CCn1c(C)cc(C(=O)CN2C(=O)c3ccccc3C2=O)c1C", "max fluorescein-equivalent concentration": "inactive"}
{"smiles": "COc1ccc(-c2nc3cnc(Oc4ccccc4)nc3n(Cc3cccs3)c2=O)cc1", "max fluorescein-equivalent concentration": "inactive"}
{"smiles": "COc1ccc(C2C3=C(CC(C)(C)CC3=O)Oc3ncn4nc(-c5cccnc5)nc4c32)cc1OC", "note": "(stereo not given)", "max fluorescein-equivalent concentration": "inactive"}
{"smiles": "O=C(Nc1ccc(S(=O)(=O)N2CCCCC2)cc1)c1cnccn1", "max fluorescein-equivalent concentration": "inactive"}
{"smiles": "O=CN1CCN(C2CC(=O)N(c3ccc4c(c3)OCO4)C2=O)CC1", "note": "(stereo not given)", "max fluorescein-equivalent concentration": "inactive"}
{"smiles": "c1ccc(CSCCc2ccncc2)cc1", "max fluorescein-equivalent concentration": "inactive"}
{"smiles": "O=C(NCc1ccco1)c1sc2cccc(F)c2c1Cl", "max fluorescein-equivalent concentration": "inactive"}
{"smiles": "CC(C)N(C(=O)COC(=O)c1ccccc1C(=O)N1CCN(c2ccc(F)cc2)CC1)C(C)C", "max fluorescein-equivalent concentration": "inactive"}
{"smiles": "CC(C)CSC[C@@H]1O[C@H](n2cnc3c(N)nccc32)[C@H](O)[C@@H]1O", "max fluorescein-equivalent concentration": "inactive"}
{"smiles": "CCCCCC(=O)Nc1ccc2oc(-c3ccncc3)nc2c1", "max fluorescein-equivalent concentration": "inactive"}
{"smiles": "CCN(CC(=O)NCc1cccs1)c1nnnn1-c1ccccc1", "max fluorescein-equivalent concentration": "inactive"}
{"smiles": "COc1ccc(OCC(=O)OCC(=O)Nc2ccc(S(=O)(=O)N3CCCCC3)cc2)cc1", "max fluorescein-equivalent concentration": "inactive"}
{"smiles": "CNC(=O)c1cc2c(ccc3ccccc32)oc1=N", "max fluorescein-equivalent concentration": "inactive"}
{"smiles": "COc1ccc(OC)c([C@H](O)CNC(=O)CN)c1", "max fluorescein-equivalent concentration": "inactive"}
{"smiles": "C[C@]1(O)CC[C@H]2[C@H]3CC=C4N5CCN=C5CC[C@@]4(C)[C@H]3CC[C@@]21C", "max fluorescein-equivalent concentration": "inactive"}
{"smiles": "O=S(=O)(c1cccs1)N1CCN(Cc2ccccc2)CC1", "max fluorescein-equivalent concentration": "inactive"}
{"smiles": "CCN(CC)c1ccc2oc(=O)c(C)nc2c1", "max fluorescein-equivalent concentration": "140 nM (active)"}
{"smiles": "O=C(O)[C@@H](S)[C@H](S)C(=O)O", "max fluorescein-equivalent concentration": "inactive"}
{"smiles": "COc1ccc(N2CCN(C(=O)CSc3nc4cc(OC)c(OC)cc4cc3C#N)CC2)cc1", "max fluorescein-equivalent concentration": "inactive"}
{"smiles": "CCOc1ccc(N=NS(=O)(=O)O)cc1", "max fluorescein-equivalent concentration": "inactive"}
{"smiles": "CCCn1c(SCC(=O)c2ccc3c(c2)OCCO3)nnc1C(C)C", "max fluorescein-equivalent concentration": "inactive"}
{"smiles": "CCn1c(=N)c(C(=O)NCCCOC)cc2c(=O)n3cccc(C)c3nc21", "max fluorescein-equivalent concentration": "inactive"}
{"smiles": "O=C(Nc1ccccc1F)C1C2C=CC3(O2)C1C(=O)N(c1cccnc1)C3C(=O)NC1CCCCC1", "note": "(stereo not given)", "max fluorescein-equivalent concentration": "inactive"}
{"smiles": "CN(c1ccccc1)c1ccc(/C=c2\\s/c(=C(/C#N)C(=O)C(C)(C)C)n(Cc3ccco3)c2=O)cc1", "max fluorescein-equivalent concentration": "34 nM (active)"}
{"smiles": "CCN(CC)C(=O)C1CCC(C)(C(=O)O)C1(C)C", "note": "(stereo not given)", "max fluorescein-equivalent concentration": "inactive"}
{"smiles": "CC(C)c1nc2oc3c(N4CCN(C)CC4)ncnc3c2c2c1CCC2", "max fluorescein-equivalent concentration": "inactive"}
{"smiles": "FC(F)(F)c1nnc2sc(-c3ccco3)nn12", "max fluorescein-equivalent concentration": "inactive"}
{"smiles": "N#CC1=C(N)Oc2n[nH]c(CSc3ccccc3)c2C12C(=O)Nc1ccccc12", "note": "(stereo not given)", "max fluorescein-equivalent concentration": "inactive"}
{"smiles": "CCC1=C(C(=O)OC)C(c2cc(OC)ccc2OC)C(C#N)=C(N)O1", "note": "(stereo not given)", "max fluorescein-equivalent concentration": "inactive"}
